# Compounds with a hit are over-represented: about 27% of the library has one in this group of screens.
# Cav3 T inh: inhibitors of human Cav3.2 T-type calcium channel; Cav3.2-expressing cells, Fluo-4 calcium fluorescence FDSS; active compounds read low; B-score at 10 µM; hit rate 4% among 100,000; AID 449739;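 active = single-dose well whose peak fluorescence ratio is a statistical outlier from its plate by either plate-standardised score or position-corrected B-score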
# CYP2C9 act: increases human cytochrome P450 2C9 activity; recombinant CYP2C9, luciferin-H conversion, luminescence; active compounds read high; factor 1 = untreated enzyme, 0 = blocked; activation factor at 5 µM; hit rate 1.4% among 96,000;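 active = activation factor of 2 or more for CYP2C9 at a 5 µM dose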;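 also: 0 = sulfaphenazole-blocked wells and 1 = vehicle-only wells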
# Target sequence (P11712 whole entry, looked up): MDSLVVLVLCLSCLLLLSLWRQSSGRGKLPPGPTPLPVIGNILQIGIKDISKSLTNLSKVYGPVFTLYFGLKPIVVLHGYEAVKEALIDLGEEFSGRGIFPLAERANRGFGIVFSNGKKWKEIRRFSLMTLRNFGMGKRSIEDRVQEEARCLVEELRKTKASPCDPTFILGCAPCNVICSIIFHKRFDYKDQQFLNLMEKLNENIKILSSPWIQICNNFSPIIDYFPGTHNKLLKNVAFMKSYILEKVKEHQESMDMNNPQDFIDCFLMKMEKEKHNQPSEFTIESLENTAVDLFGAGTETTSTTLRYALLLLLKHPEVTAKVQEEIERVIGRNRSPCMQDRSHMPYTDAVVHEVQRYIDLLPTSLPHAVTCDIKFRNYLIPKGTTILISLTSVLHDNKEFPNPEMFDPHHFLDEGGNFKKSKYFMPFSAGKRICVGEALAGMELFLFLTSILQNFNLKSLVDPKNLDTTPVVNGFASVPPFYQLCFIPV
# CYP2C19 inh: inhibitors of human CYP2C19 | CYP2C19 Supersomes, luciferin-H EGE luminescence, 30 min | inhibition, % at 5 µM | hit rate 21% among 96,000 | AID 778;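 active = CYP2C19 inhibition above a set limit at 5 µM in the primary screen, cut at about 50% in these data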;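 also: plate controls were negative control wells for no effect and 2.5 mM tranylcypromine positive control for full effect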
# CYP2C9 inhib: blocks human cytochrome P450 2C9; hit rate 20% among 96,000; AID 777; P11712; inhibition, % at 5 µM; CYP2C9 Supersomes, luciferin-H conversion, luminescence;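 active = blocking of liver enzyme CYP2C9 beyond about 50% at 5 µM, limit read from the data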
# CYP2C19 activ: activators of human cytochrome P450 2C19; activation factor at 5 µM; 96,000 tested, under 10 active; recombinant CYP2C19, luciferin-H EGE luminescence; active compounds read high; 0 = fully inhibited enzyme, 1 = untreated enzyme; AID 1025; P33261;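 active = activation factor of at least 2 at 5 µM in the primary screen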;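 also: 0 = wells with 2.5 mM tranylcypromine and 1 = vehicle-only wells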
# The depositor's hits bear a star; · = no result given.
SMILES,Cav3 T inh,CYP2C9 act,CYP2C19 inh,CYP2C9 inhib,CYP2C19 activ
O=C(CSc1nnc2scc(-c3ccccc3)n12)N1CCCc2ccccc21,-0.46,0.6,61*,36,0.4
CN(CCOc1ccc(Cl)cc1)c1ccc(S(=O)(=O)N2CCCCC2)cn1,-6.4*,1.3,38,-31,0.6
COc1ccccc1S(=O)(=O)Cc1ccc(C(=O)NCc2cccs2)o1,-0.24,0.9,7,6,0.9
CC1CCN(S(=O)(=O)c2ccc(C(=O)OCc3ccc4c(c3)OCO4)cc2)CC1,0.07,0.6,6,36,0.9
CCCC(=O)Nc1nnc(COC)s1,0.46,0.8,-4,18,1
Cc1ccc(S(=O)(=O)N2CCC(C(=O)NCc3ccncc3)CC2)cc1,0.96,0,84*,99*,0.2
COC(=O)c1sc2ccccc2c1-n1cccc1C(=O)C(=O)Nc1ccc(F)cc1,·,0,33,100*,0.7
CC1(C(=O)N(CC(=O)NC2CCCC2)Cc2ccco2)CC(=O)N=C2C=CC=CN21 (configuration not stated),-0.031,1.1,-5,-8,1.1
CCOc1ccccc1CNn1nnnc1N,0.54,·,·,·,·
CCn1cc(/C=N/NC(=O)c2ccc3c(c2)OCO3)c(C)n1,0.09,0.9,6,7,0.9
O=C(c1ccccc1S(=O)(=O)NCc1ccccc1)N1CCCCC1,-1.2,0.5,89*,48,0.1
COC(=O)c1ccc(NC(=O)CN(Cc2ccc(Cl)cc2)S(C)(=O)=O)cc1,-0.79,0.2,95*,82*,0.1
COc1ccc(Nc2nnc(C)c(=O)[nH]2)cc1,0.55,0.9,11,7,0.9
Cc1sc2nc(SCc3nc(-c4ccccc4)no3)n(-c3ccccc3)c(=O)c2c1C,0.034,·,·,·,·
Cc1cccc2cc(CN(Cc3ccco3)C(=O)Nc3cccc(C#N)c3)c(Cl)nc12,-4.5*,0.1,62*,95*,0.4
CCCCN1c2ccccc2N(CCCO)c2cc(C)nnc21,1.4,0.4,27,65*,0.7
CC(C)[C@H](NC(=O)NCc1ccc(Cl)cc1)C(=O)O,1.1,1.1,-8,-7,1.1
O=C(Cc1csc(Nc2nc(=S)[nH]c3ccccc23)n1)NCc1ccc(Cl)cc1,-0.4,0.2,56*,83*,0.4
COCCn1cnnc1SCC(=O)Nc1ccccc1C(=O)Nc1ccc2c(c1)OCO2,0.7,0.1,58*,94*,0.4
O=S(=O)(Nc1nc2ccccc2nc1NCCO)c1cccc(Cl)c1,0.19,0,16,99*,0.8
Cc1ccccc1-c1ccc(=O)n(CC(=O)Nc2ccc(N3CCOCC3)cc2)n1,-0.037,0.9,10,12,0.9
CCn1c(SCC(=O)O)nnc1C1CCCCC1,-0.49,0.9,5,9,0.9
COc1cccc(/C=N/n2c(SC)nnc2-c2ccccc2)c1OC,-0.78,0.1,91*,91*,0.1
COc1ccc(CCCc2nnc(SCC(=O)Nc3cc(C)ccc3C)o2)cc1,-2.8,0.4,46,63*,0.5
Cc1cc(C)nc(SCC(=O)N/N=C/c2cccn2-c2cccc(C(F)(F)F)c2)n1,·,0.8,32,17,0.7
SMILES,Cav3 T inh,CYP2C9 act,CYP2C19 inh,CYP2C9 inhib,CYP2C19 activ
Cc1ccc2nc(CCc3nc4ccc(C)cc4o3)oc2c1,-0.2,1,8,1,0.9
Cc1ccc(-n2c(=O)cc(NCc3cccnc3)[nH]c2=O)cc1,1,0.9,11,8,0.9
CC1(c2ccc3c(c2)OCO3)NC(=O)N(CC(=O)Nc2ccc(N3CCOCC3)cc2)C1=O (configuration not stated),-0.09,0.4,20,59*,0.8
CCN1CC2=C(OC(N)=C(C#N)C2c2cccs2)/C(=C\c2cccs2)C1 (configuration not stated),-3.5*,0.8,6,18,0.9
Cc1ccc(NC(=O)CSCC(=O)Nc2ccc(N3CCOCC3)c(Cl)c2)cc1,-2,0.5,25,46,0.8
CCCCN(C)Cc1c(C)[nH]c2ccc(OCC)cc2c1=O,1.2,1,-15,3,1.2
Cc1ccc(-c2csc(=S)n2CC(=O)OCC(=O)NCc2ccc(F)cc2)cc1,-2.7,0.1,80*,87*,0.2
CCCn1c(C)cc(C(=O)COC(=O)c2cc(S(=O)(=O)NCC(C)C)c(Cl)cc2Cl)c1C,-3.1,0.6,66*,39,0.3
COC(=O)C1CCC(C)(C(=O)Nc2ccccc2)C1(C)C (configuration not stated),0.89,0.4,68*,64*,0.3
Cc1nn(Cc2ccc(Cl)c(Cl)c2)c(C)c1NC(=O)c1noc2c1CCCCC2,-2.7,0.9,6,6,0.9
O=C(NCC1COc2ccccc2O1)C1CCC(CNc2c(N3CCCCC3)c(=O)c2=O)CC1 (configuration not stated),0.91,0.6,34,44,0.7
COc1cc(-c2cc(C(F)(F)F)n3ncc(C(=O)O)c3n2)cc(OC)c1OC,0.27,0.7,26,33,0.7
Cc1ccc(-c2cn(S(=O)(=O)c3cccc4nsnc34)nc2N)cc1,-7.8*,0.3,89*,69*,0.1
CCOc1ccc(C(=O)N2CCN(Cc3ccccc3)CC2)cc1,1.1,1,12,4,0.9
Cc1csc(NC(CO)c2nc3ccccc3n2CCOCCO)n1 (configuration not stated),0.94,·,·,·,·
COc1ccc(CNC(=O)CN(C(=O)c2cc3sccc3n2C)C2CCCC2)cc1,-0.66,0.8,6,15,0.9
O=C(COc1ccccc1Cl)Nc1cnn(Cc2ccccc2)c1,·,0.7,21,27,0.8
O=c1c2ccccc2c(C=NC2CCS(=O)(=O)C2)c(O)n1-c1ccccc1 (configuration not stated),-0.38,0.9,7,14,0.9
C=CCn1c(O)c(N=NC(=O)CNC(=O)/C=C/c2ccco2)c2ccccc21,-0.86,0.3,49,71*,0.5
O=C1CN(C(=O)CSc2nnc(C3CC3)n2-c2ccccc2)c2ccccc2N1,1.1,0.9,12,11,0.9
CCOC(=O)c1ccc(NC(=O)Nc2ccc(OC)c(OC)c2)cc1,0.45,1.1,3,-6,1
O=S(=O)(NCC1CCCO1)c1ccc2oc3ccc(S(=O)(=O)NCC4CCCO4)cc3c2c1 (configuration not stated),-0.46,0.5,2,52*,1
CC(C)(C)NCC1(CO)SC(N)=NC1=O (configuration not stated),0.45,1.2,-10,-18,1.1
CCOCCCNc1ncnc2c1[nH]c1ccccc12,0.84,0.6,60*,39,0.4
CCCCOc1ccc(S(=O)(=O)Nc2cc(OC)ccc2OC)cc1,-3.7,0.3,86*,74*,0.1
O=C(O)CSc1cccc2cccc(C(=O)O)c12,-0.0075,1,4,3,1
CCN(CC)S(=O)(=O)c1cc(C(=O)n2cccn2)c(Cl)cc1Cl,2,2.3*,66*,-133,0.3
CCOC(=O)Cc1csc(NC(=O)c2ccc(Br)o2)n1,0.34,0.4,45,60*,0.6
COc1ccc(-c2cc(N)n(CCC#N)n2)c(OC)c1,0.31,1.1,12,-6,0.9

# Screens deposited in PubChem by several laboratories.
